Laboratory results from ChEMBL document CHEMBL1157539, “Thousands of chemical starting points for antimalarial lead identification” (Nature, 2010).

Tests used:
Format in all cases: functional
Plasmodium falciparum [1] = assay: GSK_TCMDC: Inhibition of Plasmodium falciparum 3D7 in whole red blood cells, using parasite LDH activity as an index of growth. Test compounds present at 2uM
Plasmodium falciparum [2] = assay: GSK_TCMDC: Inhibition of Plasmodium falciparum Dd2 in whole red blood cells, using parasite LDH activity as an index of growth. Test compounds present at 2uM
HepG2 = assay: GSK_TCMDC: Percent inhibition of human HepG2 cell line. Test compounds present at 10uM.

Row | Compound | Inhibition (Plasmodium falciparum [1]) [%] | Inhibition (Plasmodium falciparum [2]) [%] | Inhibition (HepG2) [%]
1 | CCOc1cc(C)ccc1N1CCN(CCN2CCC(NC(=O)c3ccc(-c4ccc(C#N)cc4)cc3)CC2)CC1 | 84 | 3 | 9
2 | Cn1nc(-c2cccc(CNCc3ccccc3)c2)c2cnc(NC3CCCC3)nc21 | 85 | 11 | 5
3 | O=C(Nc1ccccc1)N(Cc1ccc(-c2cccc(CNCc3ccc4c(c3)OCO4)c2)cc1)C1CCN(Cc2ccccc2)CC1.O=C(O)C(F)(F)F | 100 | 65 | 29
4 | Cc1ccc2[nH]c3ccccc3c(=O)c2c1 | 93 | 74 | 0
5 | CC(C)C1=CC(=NOS(=O)(=O)c2ccccc2)C=C(C(C)C)C1=O | 92 | 74 | 23
6 | O=C(Cn1c(CCc2cccc(F)c2F)cc(=O)c2ccccc21)N(Cc1ccc(-c2ccc(C(F)(F)F)cc2)cc1)C1CCN(CCN2CCOCC2)CC1.O=C(O)C(O)C(O)C(=O)O | 100 | 41 | 53
7 | NC(=O)c1cccc(C(=O)Nc2cccc(-c3ccc(-c4nc5ccccc5[nH]4)s3)c2)c1 | 95 | 69 | 37
8 | O=C(Nc1ccc(N2CCNCC2)nc1)c1oc(-c2ccccc2)nc1C(F)(F)F | 100 | 62 | 7
9 | COc1ccc(CC2(c3ccc(F)cc3)N=C(N)N(CCCc3cccnc3)C2=O)cc1.O=C(O)C(F)(F)F (centres undefined) | 98 | 97 | 12
10 | CS(=O)(=O)Cc1ccc(Nc2nccc(-c3c(-c4cccc(NC(=O)c5c(F)cccc5F)c4)nn4ccccc34)n2)cc1 | 99 | 75 | 78
11 | COc1ccccc1-c1[nH]c2ccccc2c1CN1CCC(c2c(C)cccc2C)CC1 | 96 | 13 | 49
12 | O=C(Nc1ccc(Oc2ccccc2)cc1)N(CCN1CCCC1)Cc1ccc(-c2ccc(CN3CCNCC3)cc2)cc1.O=C(O)C(F)(F)F | 88 | 90 | 48
13 | COc1ccccc1CNc1ccnc(NCCc2cccc(C(F)(F)F)c2)n1 | 93 | 68 | 39
14 | COc1cccc(C2=CC(C)(C)Oc3cc(OCCN(C)C)ccc32)c1.Cl | 97 | 96 | 57
15 | O=C(NC1CC1)c1cnc(N2CCC(c3ccccc3)CC2)c(Cl)c1.O=C(O)C(F)(F)F | 94 | 95 | 6
16 | CCCc1cc(Cc2cnc(N)nc2N)cc(CCC)c1OCCCCC(=O)O | 95 | 23 | 18
17 | COc1ccc(C2CC(c3cccs3)=NN2C(=O)CNc2cccc(C#N)c2)cc1OC (centres undefined) | 87 | 35 | 8
18 | O=C(Nc1ccc(Cl)c(-c2nc3ccccc3[nH]2)c1)c1ccc(-c2ccc(Cl)cc2)o1 | 89 | 22 | 16
19 | CCN(CC)S(=O)(=O)c1ccc(C(C)NC(=O)c2ccccc2COc2ccccc2)cc1 (centres undefined) | 100 | 89 | 0
20 | Cl.O=C(Nc1ccc2c(c1)CCN(C1CCC1)CC2)c1ccc(-c2cn3ccccc3n2)cc1 | 100 | 42 | 13
21 | Cl.N=C(N)NN=Cc1cc([N+](=O)[O-])ccc1Sc1ccccc1CO | 84 | 0 | 25
22 | Cc1ccc(-c2nc3cc(C(=O)NC4CCC(N5CCCc6ccc(C#N)cc6C5)CC4)ccc3[nH]2)cc1 (centres undefined) | 100 | 49 | 23
23 | Cc1ccc(N2CCN(C(=O)c3cccc(-c4cncc5nc(-c6ccco6)n(C)c45)c3)CC2)nc1 | 94 | 91 | 0
24 | Cc1cc(-c2cccc3c(C(=O)N4CCc5cc6nccc(N7CCN8CCC[C@H]8C7)c6cc54)cccc23)cc(C)n1.Cl | 97 | 76 | 13
25 | COc1ccc2nccc([C@@H](O)CN3CCC(NCc4nc5c([N+](=O)[O-])cccc5[nH]4)CC3)c2c1.O=C(O)C(=O)O | 100 | 84 | 13
26 | Cc1nc(C)c(-c2ccc(Br)cc2)c(O)c1Br | 98 | 95 | 9
27 | C1=CN(Cc2ccccc2)C=CC1=C1C=Nc2ccccc21 | 90 | 69 | 8
28 | O=C(/C=C/c1ccc(Cl)c(Cl)c1)NCCCCN1CCC(c2c[nH]c3ccccc23)CC1 | 91 | 11 | 57
